# From PubChem BioAssay (NCATS)
# Activity calls are given as the source filed them. How the calls were made is not given here.
# Test system: HIV-1 nucleocapsid protein NCp7 (binding to TG oligonucleotide)
# Assay: HIV Nucleocapsid (AID 346);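 further: potency is for inhibitors that block NC binding and lower polarization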
# Conditions: HIV-1 NC / fluorescein-TGTGTGTG probe, fluorescence polarization
# How it was run: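 Reagents dispensed (10 nM TG4xF, 100 nM HIV-1 NC), plates spun, compounds pin-transferred, then incubated 1 hr at room temperature before FP imaging. Buffer: Hepes pH 7.5, 250mM NaCl, 1uM ZnCl2, 100 uM TCEP, 5 mM 2-mercaptoethanol.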
# Potency means the concentration at half of the fitted maximal effect.
row,SMILES,Potency
1,CNc1ccnc(-c2ccccc2OC)n1,> 20 µM (inactive)
2,COc1ncc2nc(CCc3ccccc3)c(=O)n(Cc3cccs3)c2n1,> 20 µM (inactive)
3,COCC(=O)N1CCC[C@@]2(CCN(c3ccncc3)C2)C1,> 20 µM (inactive)
4,N#CCCn1c(=O)c(-c2cc(F)cc(F)c2)nc2cnc(N3CCOCC3)nc21,> 20 µM (inactive)
5,COc1ccc2[nH]cc(CCNc3ncnc4ccc(-c5ccc(C(=O)N(C)C)cc5)cc34)c2c1,> 20 µM (inactive)
6,Cc1nc2cnc(N(C)C)nc2n(Cc2ccc(F)cc2)c1=O,> 20 µM (inactive)
7,O=C(c1ccncc1)N1CCC2(CC1)CN(c1ccc(-c3ccccc3)cc1)C2,> 20 µM (inactive)
8,N#Cc1cccc(-c2cc(NCc3cccnc3)ncn2)c1,> 20 µM (inactive)
9,CS(=O)(=O)N1CCC2(CC1)CN(c1ccc(-c3ccccc3)cc1)C2,> 20 µM (inactive)
10,COc1cccc(-c2cc(NCc3cccs3)ncn2)c1,> 20 µM (inactive)
11,CC(C)NC(=O)N1CC[C@@]2(CCCN(S(C)(=O)=O)C2)C1,> 20 µM (inactive)
12,CN1CCC2(CC1)CCN(S(=O)(=O)c1ccccc1)CC2,> 20 µM (inactive)
13,CN(C)c1ncc2nc(-c3cccc(C#N)c3)c(=O)n(CCC#N)c2n1,> 20 µM (inactive)
14,CN1CCN(c2nc(-c3cccnc3)nc3ccccc23)CC1,> 20 µM (inactive)
15,COc1ccc(Oc2ncc3ncc(=O)n(CCC#N)c3n2)cc1,> 20 µM (inactive)
16,O=c1c(-c2cccc(Cl)c2)nc2cncnc2n1C1CC1,> 20 µM (inactive)
17,N#Cc1cccc(-c2nccc(NCc3cccs3)n2)c1,> 20 µM (inactive)
18,O=C(c1ccncc1)N1CCC2(CC1)CN(c1ccccc1)C2,> 20 µM (inactive)
19,COc1ccc(CNc2ccnc(-c3c(C)noc3C)n2)c(OC)c1,> 20 µM (inactive)
20,COCCn1c(=O)c(-c2cc(F)cc(F)c2)nc2cnc(N(C)C)nc21,> 20 µM (inactive)

row,SMILES,Potency
1,O=C(c1ccncc1)N1CCC2(CC1)CCN(c1ccccc1)CC2,> 20 µM (inactive)
2,Cc1cnc(CNc2ncncc2-c2ccccc2CN(C)C)cn1,> 20 µM (inactive)
3,COc1ccccc1-c1nc(Nc2ccncc2)c2ccccc2n1,> 20 µM (inactive)
4,N#CCCn1c(=O)c(CCc2ccccc2)nc2cnc(OCc3ccccc3)nc21,> 20 µM (inactive)
5,COC(=O)N1CCC2(CCN(Cc3ccccc3)CC2)CC1,> 20 µM (inactive)
6,O=C(c1cccc(F)c1)N1CCC[C@@]2(CCN(c3ccncc3)C2)C1,> 20 µM (inactive)
7,CN(Cc1ccco1)c1cc(-c2ccc3c(c2)OCO3)ncn1,> 20 µM (inactive)
8,COc1ccc(-c2nc3cnc(N4CCN(C)CC4)nc3n(C3CC3)c2=O)cc1,> 20 µM (inactive)
9,N#Cc1cccc(-c2nc3cnc(Oc4cccc(Cl)c4)nc3n(C3CC3)c2=O)c1,> 20 µM (inactive)
10,Cn1c(=O)c(-c2ccc(Cl)cc2)nc2cnc(OCc3ccccc3)nc21,> 20 µM (inactive)
11,COc1ccc(C(=O)N2CCC[C@@]3(CCN(C(=O)Nc4cccc(F)c4)C3)C2)cc1,> 20 µM (inactive)
12,FC(F)(F)c1ccccc1-c1cc(NCc2cccs2)ncn1,> 20 µM (inactive)
13,CN1CCN(c2ncnc3ccc(-c4cccc(C#N)c4)cc23)CC1,> 20 µM (inactive)
14,CN1CCC2(CC1)CCN(C(=O)c1cccc(F)c1)CC2,> 20 µM (inactive)
15,COc1ccccc1CN1CCCC2(CCN(C(=O)c3csnn3)CC2)C1,> 20 µM (inactive)
16,O=C(c1cccc(F)c1)N1CCC2(CC1)CCN(c1ncccn1)CC2,> 20 µM (inactive)
17,CN1CCN(c2ncnc3ccc(-c4ccccc4C#N)cc23)CC1,> 20 µM (inactive)
18,COCC(=O)N1CCC2(CCCN(C(c3ccccc3)c3ccccc3)C2)CC1,> 20 µM (inactive)
19,O=c1c(-c2ccc(F)cc2)nc2cnc(N3CCOCC3)nc2n1CCc1ccccc1,> 20 µM (inactive)
